# Assay results reported in PubChem BioAssay AID651784 (National Center for Advancing Translational Sciences (NCATS), 2012).
# Inconclusive results are not listed. Active and inactive are the calls of the source. Calls follow the shape of the dose curve; as a rule, active = well fitted inhibition curve with a large enough effect; inconclusive = small, poorly fitted or top-dose-only effect; inactive = no such curve, though single readings can be large or run the other way.
# Test: Acumen qHTS Assay for Inhibitors of the mTORC1 Signaling Pathway in MEF (Tsc2-/-, p53-/-) Cells: Hit Validation;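 also: phospho-rpS6 Ser235/236 immunofluorescence normalized to propidium iodide cell count; nearly all actives have a fitted effect of over 65% in size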;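 as to activity change, negative = inhibition: cells exposed to compound for 24 hours; plate controls were DMSO for no effect and 7.5 nM rapamycin control for full effect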
# Details: Acumen imaging; activity change, negative = inhibition: at 37.3 µM (top of the series)
# Potency is read from the fitted curve at half-maximal effect.
SMILES,"activity change, negative = inhibition [%]",Potency
O=C(Nc1ccc2oc(-c3cc(Br)ccc3Cl)nc2c1)c1cc2ccccc2o1,-105,
CCc1nn(CC(=O)NCc2ccccc2Cl)c(=O)c2cccn12,3.65,
Cc1ccc(-c2nn(C)c(=O)c3ccccc23)cc1S(=O)(=O)NCCCN(C)C,5.39,
CCCc1oc2ccc(NS(=O)(=O)c3ccc(OCC)cc3)cc2c1C(=O)OCC,,4.14 µM (active)
CCN1CCOC(=O)C1CC(=O)Nc1cc(Cl)ccc1C (stereo unspecified),-93.4,
Cc1c(C(=O)OC2CCC(C)CC2)[nH]c2c1C(=O)CC(c1ccc(F)cc1)C2 (stereo unspecified),,1.04 µM (active)
O=C(NCc1ccccc1)c1ccc2c(c1)N(Cc1ccccc1F)C(=O)c1ccccc1S2=O (stereo unspecified),-33,
CCCCOc1ccc(Cn2c(=O)sc3ccccc32)cc1,-17,
COc1ccc(N(C)C(=O)c2cc(S(=O)(=O)N3CCc4ccccc43)cn2C)c(OC)c1,18.7,
CCOc1ccc(NC(=O)c2sc3nc4c(cc3c2N)CCCCCC4)cc1,,9.27 µM (active)
COc1ccc(CCCc2nnc(SCC(=O)Nc3ccc(OC)cc3)o2)cc1,14,
Cc1ccc(C)c(NC(=O)c2nc(S(=O)(=O)Cc3ccc(F)cc3)ncc2Cl)c1,-90.5,
Cc1noc(/C=C/N(C)C)c1S(=O)(=O)N1CCCC(C(=O)Nc2ccc(F)cc2F)C1 (stereo unspecified),,1.85 µM (active)
O=c1oc2ccccc2cc1-c1cn2cc(Cc3ccccc3F)sc2n1,,16.5 µM (active)
CCOC(=O)Cc1ccc(NC(=O)n2ncc3cc(Cl)ccc32)cc1,,8.26 µM (active)
CCOC(=O)c1ccc(NC(=O)c2nc(S(=O)(=O)Cc3ccccc3)ncc2Cl)cc1,,4.65 µM (active)
